# Tests used:
# Experiment in all cases: PBM binding z-score (relative to random genomic background probes); higher = stronger binding; sequences stand for … in GC…GCGATTGACAGCGTAGAATGAAGG
# [1] = system: RARb homodimer (NR concentration 270 nM)
# In short: (§1)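 Scanned fluorescence from custom Agilent 4×180K protein-binding microarrays was regression-normalized. Binding z-scores use random background probes as reference. Ligand-free nuclear receptor dimers were incubated on the arrays for 1 h and detected with antibodies against each partner (one per run).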
# [2] = system: RARg:RXRa (NR concentration 270 nM, RXRa partner concentration 90 nM)
# In short: as §1
# [3] = system: RARg homodimer (NR concentration 270 nM)
# In short: as §1
# [4] = system: RXRa DBDmut IVT, anti-RXR (DBD mutation: RXRa K156A/R161A, NR concentration 90 nM)
# In short: as §1
# [5] = system: RXRa homodimer (NR concentration 180 nM)
# In short: as §1
# [6] = system: THRa:RXRa (NR concentration 90 nM, RXRa partner concentration 90 nM)
# In short: as §1
# [7] = system: THRa homodimer (NR concentration 90 nM)
# In short: as §1
# [8] = system: VDR homodimer (NR concentration 270 nM)
# In short: as §1
Sequence,PBM binding z-score [1],PBM binding z-score [2],PBM binding z-score [3],PBM binding z-score [4],PBM binding z-score [5],PBM binding z-score [6],PBM binding z-score [7],PBM binding z-score [8]
TGAATGAGGTTAAACATCAGGGAACGTGGCGTCG,0.708,2.37,1.44,1.35,3.15,2.65,0.474,0.833
CCTAGTTGGTCAAAGTCACACACGCTATAGGTAC,1.28,0.912,1.23,0.833,0.561,0.212,0.467,0.811
TCGTGTAGATCAAAGGTTAAGAAAGCCGAAGCCT,1.47,1.76,0.92,0.608,3.14,1.33,0.108,0.111
CTCGAAAGGTCGGTTGAGGTGAGTAGACGGATAA,2.44,2.67,2.67,0.673,2.28,5.01,1.3,0.235
CAGCCTAGGTCAGGGCGAGTATAGGAGGAACGTT,2.44,3.08,3.72,0.0681,1.76,2.03,0.0582,-0.499
CCTCGGAGGACAACAGGAGGCCAGAGCTGCCAGA,0.662,0.553,1.08,-0.152,-0.394,0.476,-0.155,-0.208
CGAAGTAGGTCATTGACAGGACAGTGAATAGTAA,2.74,4.83,4.36,2.27,2.94,2.64,0.373,1.07
CCGACTGGGGCAAGGATACCATAACGCACAGCCA,0.07,0.225,0.802,-0.717,0.232,-0.00683,0.154,-0.376
CGTCCCAGGTCAATGCTAGGTCAGTGAAAGCATT,4.23,6.41,5.01,1.99,3.1,4.25,2.99,1.74
TCATATCGGTAAAGGTGAAAGTCGAACGATATGA,1.32,1.5,1.16,0.447,1.95,1.19,-0.551,-0.566
GCTAGCTGGCCATTTGGGTCACTCAATGACGGGC,1.49,0.332,0.89,-0.667,0.339,1.22,0.32,-0.66
ATAACGAGGGCACGCTGAGTTGATAGCAGAGTAG,1.27,1.72,2.4,1.64,1.46,2.07,0.209,2.05
CTAACTAGGTCAAAGGTCAAAGTCGAGCCAACCA,4.93,8.93,7.64,2.72,10.3,4.84,1.59,3.19
AGTCAAAGTTCATCTAGTTAACGTAAGATATGCT,3.73,5.37,5.78,4.8,4.19,2.13,-0.607,5.21
CAAACTAGGTCACCGGAAGGACAAAGTCCGCATG,4.21,6.38,6.15,1.54,3.82,3.81,2.12,1.38
ACTAGCAGGCCAAGTTTGGGCCACTCAAACAAAG,0.113,0.0368,0.111,-0.286,-0.539,0.356,-0.681,-0.556
GCTGCTAGGTCAACTGCTGGTCAGCTAAAGCTCG,3.54,5.38,5.45,1.4,2.79,2.92,0.954,-0.195
TGTCAAAGTTCAAAGGTATCGTAAGTATCCACAC,3.71,5.75,6.26,4.47,6.28,2.56,-0.19,4.53
CCAGACAGGTGAGAAGGTAATTCAGCCTCGATTA,0.446,0.488,0.401,-0.0232,0.24,0.0341,0.0221,-0.0971

Sequence,PBM binding z-score [1],PBM binding z-score [2],PBM binding z-score [3],PBM binding z-score [4],PBM binding z-score [5],PBM binding z-score [6],PBM binding z-score [7],PBM binding z-score [8]
TAGCCTAGGTCAGTCAGGGGCCAGTATAGAAAGC,2.81,4.53,3.75,-0.63,1.18,1.86,0.122,0.0513
ACTATTAGTTGACTTAGGGCAACCCATACGACGC,1.13,0.747,1.04,0.729,0.631,1.55,0.725,0.642
ATCTCTAGGTAACCAAGTTCAGAGAATGCCGAAC,1.48,0.849,1.13,0.821,0.723,1.46,0.471,2.7
CGTCAAAGTTCGAGGTAACGTAACAGAAAGCAGC,1.46,1.92,2.31,2.39,1.64,2.1,0.898,1.2
GCTGCTAGGTCAGGTTGGTCACCTAACGGGTACG,2.81,2.67,3.43,0.0556,1.44,2.17,1.04,0.477
CGTCCAAGGGCAAAGGTCAGTGAAGAGATGACGG,4.71,6.32,5.49,1.64,6.15,3.45,0.298,1.34
GCTTGTAGATCAAGGTTGAGAAAGACTAAGCTAA,-0.753,-0.343,-0.385,0.0122,-0.32,-0.135,-0.906,-0.235
GGAACGAGGGCAAAGTTGTTAGCATCTGTCGACG,1.15,1.47,1.48,2.61,1.11,1.12,-0.449,1.32
TCATATAGGTAAAAGGTGATAGTCGGTGTGGTAA,1.15,0.851,0.577,1.76,1.86,0.901,0.434,0.283
AATACAGGGTCACTAGGCCAGAGAAGGTACGAAT,3.45,5.18,4.96,2.58,5.52,3.52,1.18,2.31
GATACAGGGTCAAGGCCGGAGTACGCGTATTGAT,3.43,5.35,5.4,2.23,5.79,3.46,1.03,1.78
AATACAGGGTCATGGTAGGCCAGAGTACGCACAG,3.69,5.54,4.93,3.15,6.91,4.38,1.95,3.24
ATCTCAAGGTAAGACTCAGTTCAGTGAAGAACGC,0.641,0.668,0.469,0.363,0.542,1.36,0.884,1.5
CGTCCAACGTCATAGGAGGTCAGTGAAGACAGAT,2.87,1.79,2.24,0.609,1.59,3.15,0.654,1.02
ATCTGTAGGTAACCAAGTTCAGTGAATGCCGAAC,1.32,0.689,0.722,0.655,0.689,1.26,0.246,2.56
TCATATAGGTAAACTGGTGAAAGTCCGTAAGTTA,0.366,0.0786,-0.0648,1.19,0.361,0.34,0.281,0.358
AGAGTGAGGTTAAGATCAGGGAAACAGAATACAT,1.46,2.28,1.68,0.869,2.52,2.6,1.3,1.06
AATACACGGTCATCGTAGGCCAGAGTACGCACAG,2.36,2.06,2.76,0.479,1.07,2.15,-0.0649,0.733
ATCTCTAGGTAAGGATAGTTCAGTGAATGCAAAT,1.05,0.45,0.907,0.233,-0.127,1.21,0.86,0.73

Sequence,PBM binding z-score [1],PBM binding z-score [2],PBM binding z-score [3],PBM binding z-score [4],PBM binding z-score [5],PBM binding z-score [6],PBM binding z-score [7],PBM binding z-score [8]
GCTAGCAGGCGATTTGGGTCACTCAATGACGGGC,1.23,0.467,0.586,-0.454,0.643,1.91,0.374,-0.295
GCTCGTTGGTCAGTAAAAGGTCACACACCGGTCG,5.31,5.69,5.36,0.666,5.85,3.91,2.35,2.44
CCGACAGGGGCAAAGGTTACCATACTCAGTACGA,2.32,3.95,2.17,1.26,5.03,2.17,-0.142,0.724
GTACCAAGGTGAATAGGACGTTGATGAGTAGGCG,0.539,0.543,0.959,-0.489,0.542,1.24,0.345,0.0653
AGAATGAGGTTCCCAAAGATCAGGGAAACGCTTG,-0.864,0.141,0.123,-0.649,0.474,0.218,-0.623,-0.39
ACTATAAGTTGAGACGAGGGCAACCGATAGGTTG,1.57,1.19,1.21,0.723,0.925,3.73,0.194,1.39
AGAATGACGTTATACGTAGATCAGGGAAGAAAGT,-0.508,-0.123,0.109,-0.541,-0.108,-0.592,-1.02,-0.467
GCGACCGGGGCAAAGCAGGTTACCATAAGGTTGG,1.47,1.97,1.54,-0.485,0.949,3.71,-0.0146,-0.132
ATATGTAGGTTATCGGGTCATTCAATTTGCGCAT,3.35,3.52,2.68,1.57,3.4,3.59,2.86,2.76
CGTCCAAGGTCAAGGTCAGTGAAAGAGACTCGAA,5.29,6.79,7.8,3.95,6.28,4.39,3.78,2.89
CATACAGGGTCAGCTAGCCCAGAGTAGGGACGGC,3.08,4.59,4.82,1.69,4.46,2.82,0.68,0.999
GGAACGAGGCCATTCGAGTTGATAGCATGGCGAT,-0.135,0.361,0.706,2.13,-0.125,2.23,-0.443,1.7
CGTCCAAGGTCATAGGAGGTCGGTGAAGACAGAT,4.09,6.01,6.48,3.77,6.13,4.77,2.45,3.77
CGTCCATGGTCAAGGTCAGTGAAAGAGACTCGAA,3.21,3.15,3.78,0.79,2.4,2.84,1.79,1.02
GATAAAGGGTCAAGGCCAGAGTACGCGTATTGAT,4.87,6.46,6.91,2.52,6.59,3.38,0.263,2.36
ATCACTAGGTAACCAAGTTCAGTGAATGCCGAAC,1.26,0.732,0.632,0.466,0.53,1.32,0.313,2.41
GGAACGAGGGCAAAGTTGATAGCATCTGTCGACG,1.33,2.18,1.82,2.76,2.22,1.25,-0.111,1.21
GCTTGTAGATCGAGGTTAAGAAAGACTAAGCTAA,0.303,0.377,0.00467,0.166,1.04,1.38,-0.253,-0.273
CGTCCAAGGTCATAGGAGGTCAGTTAAGACAGAT,5.16,6.57,7.05,4.09,6.19,5.3,3,4.11
